“And” between values parts separate entries of the source, which are not always exact repeats. Equal entries are not always repeated. Inconclusive results are not listed. More than one record can exist for a structure, and the calls need not agree. The source made the active and inactive calls. Unless noted, calls come from the whole dose curve; as a rule, active = well fitted curve in the direction sought with a large enough effect; inconclusive = small, poorly fitted or top-dose-only effect, or another doubt; inactive = no such curve, though single readings can be large; an effect the other way counts as inactive or inconclusive.
Assays:
[1] = tested on: Zika virus NS2B-NS3 protease; experiment: Primary screen GU AMC qHTS for Zika virus inhibitors (AID 1347154);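 note: 0% = no-inhibitor control and -100% = no-enzyme control; nearly all actives have a fitted effect of over 70% in size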
Procedure, shortened: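 Fluorogenic AMC-substrate cleavage by noncovalent NS2B-NS3 protease complex (25 nM, pH 8.0 Tris buffer with Tween 20) followed for 15 minutes at room temperature (~20% conversion). Percent inhibition from ex340/em450 signal change, fitted by 4-parameter Hill equation.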

[2] = biological target: Cytochrome P450 1A2 (Homo sapiens) (UniProt P05177); experiment: p450-cyp1a2 (AID 410; calls by dose curve;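 note: -100% = full effect of reference inhibitor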)
Procedure, shortened: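 Human CYP1A2 (20nM) demethylated Luciferin-ME at its Km (100uM) in 100mM KPO4. After 10 min compound preincubation, NADPH regeneration ran the reaction 60 min at room temperature. Luciferin was read by luminescence, normalized to 57 uM furafylline.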

[3] = biological target: Glucocorticoid receptor (Homo sapiens) (UniProt P04150); experiment: GR-GFP Redistribution (AID 450;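 active = compounds whose dose series gives a full or clear partial fitted curve of increased nuclear translocation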; note: potency is the fitted concentration of half-maximal effect); settings: U2OS GR-GFP nuclear translocation, laser cytometry, 2 h
Sequence of Glucocorticoid receptor (Homo sapiens) (P04150 whole entry, looked up, the tested form may be a part): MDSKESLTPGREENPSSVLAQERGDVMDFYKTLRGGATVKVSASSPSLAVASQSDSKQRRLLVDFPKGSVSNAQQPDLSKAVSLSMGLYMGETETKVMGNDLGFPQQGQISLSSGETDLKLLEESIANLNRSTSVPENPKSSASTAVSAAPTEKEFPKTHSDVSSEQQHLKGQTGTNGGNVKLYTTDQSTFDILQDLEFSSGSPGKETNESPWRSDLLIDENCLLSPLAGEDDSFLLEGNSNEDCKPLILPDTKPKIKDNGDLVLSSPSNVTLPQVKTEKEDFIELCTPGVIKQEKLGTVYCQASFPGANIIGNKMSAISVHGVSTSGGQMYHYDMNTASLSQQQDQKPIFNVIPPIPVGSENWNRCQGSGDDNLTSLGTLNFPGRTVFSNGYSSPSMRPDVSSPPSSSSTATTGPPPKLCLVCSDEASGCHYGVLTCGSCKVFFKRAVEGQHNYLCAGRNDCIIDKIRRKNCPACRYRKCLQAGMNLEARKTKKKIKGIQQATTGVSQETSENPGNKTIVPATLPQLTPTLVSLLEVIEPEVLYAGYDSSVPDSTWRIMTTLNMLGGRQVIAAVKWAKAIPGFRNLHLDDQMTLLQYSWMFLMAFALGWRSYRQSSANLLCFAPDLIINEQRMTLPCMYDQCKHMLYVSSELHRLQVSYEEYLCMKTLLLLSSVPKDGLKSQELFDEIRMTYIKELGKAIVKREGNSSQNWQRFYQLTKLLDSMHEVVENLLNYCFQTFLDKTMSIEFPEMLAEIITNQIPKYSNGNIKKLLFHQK

[4] = biological target: Glucocorticoid receptor (Homo sapiens) (UniProt P04150); experiment: GR-EFC Redistribution (AID 451; calls by dose curve; note: potency is the fitted concentration of half-maximal effect); settings: CHO-K1 GR-EFC translocation, beta-gal luminescence, 2 h
Procedure, shortened: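 Translocation of GR-ED fusion to nuclear EA restores b-gal, read by luminescence after 1 h room-temperature detection. Engineered CHO-K1 biosensor cells, 1,000/well, exposed 2 h at 37 C to titrations up to 46 uM final.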

[5] = biological target: Mitogen-activated protein kinase 10 (Mus musculus) (UniProt Q61831); experiment: JNK3 AlphaScreen Assay (AID 530; active = well fitted curve in either direction with a large enough effect, not every such curve was filed as active;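 note: kinase came from lysate of stimulated human HepG2 cells; signal reports phosphorylation of biotinylated GST-cJun 1-79 at Ser73 with 10 µM ATP; % is set by controls: 0 for no effect and ±100 for the full control effect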)
Procedure, shortened: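 Room-temperature AlphaScreen kinase assay; pre-activated HepG2 lysate as JNK3 source, biotin-GST-cJun(1-79) substrate, 10 uM ATP, compound 15 min preincubation.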

[6] = biological target: 3',5'-cyclic-AMP phosphodiesterase 4B (Homo sapiens) (UniProt Q07343); experiment: qHTS Assay for Inhibitors of PDE-IV (AID 607; active = well fitted activation curve with a large enough effect in the main read-out, with a control signal flat, not every such curve was filed as active; note: % of control where 0% means no effect)
Sequence of 3',5'-cyclic-AMP phosphodiesterase 4B (Homo sapiens) (Q07343 whole entry, looked up): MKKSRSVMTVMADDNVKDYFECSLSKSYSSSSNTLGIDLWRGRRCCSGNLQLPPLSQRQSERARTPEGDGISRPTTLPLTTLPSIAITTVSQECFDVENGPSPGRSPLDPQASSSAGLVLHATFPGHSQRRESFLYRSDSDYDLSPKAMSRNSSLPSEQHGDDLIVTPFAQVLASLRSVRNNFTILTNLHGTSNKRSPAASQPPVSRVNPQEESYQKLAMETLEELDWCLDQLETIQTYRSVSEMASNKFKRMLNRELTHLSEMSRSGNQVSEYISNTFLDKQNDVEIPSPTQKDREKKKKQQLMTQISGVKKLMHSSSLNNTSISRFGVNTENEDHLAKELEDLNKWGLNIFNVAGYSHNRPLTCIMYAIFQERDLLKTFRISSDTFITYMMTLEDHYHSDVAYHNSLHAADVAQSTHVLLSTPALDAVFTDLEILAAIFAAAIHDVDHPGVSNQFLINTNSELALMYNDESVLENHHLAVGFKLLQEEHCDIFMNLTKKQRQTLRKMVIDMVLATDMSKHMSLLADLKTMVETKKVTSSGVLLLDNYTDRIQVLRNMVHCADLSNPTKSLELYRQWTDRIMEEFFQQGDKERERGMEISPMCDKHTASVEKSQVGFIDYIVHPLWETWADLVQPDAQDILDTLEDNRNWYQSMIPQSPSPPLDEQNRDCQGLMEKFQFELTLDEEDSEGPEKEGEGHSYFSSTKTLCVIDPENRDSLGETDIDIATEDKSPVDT
Procedure, shortened: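 Cell-based read-out of cAMP via a modified cyclic nucleotide-gated channel and membrane potential dye (535/590 nm) in HEK293 cells expressing PDE4 endogenously. Compounds tested up to 22.9 uM final; 100 uM RO 20-1724 reference.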

[7] = biological target: Guanine nucleotide-binding protein G(i) subunit alpha-1 (Homo sapiens) (UniProt P63096); experiment: qHTS Assay for Inhibitors of RGS12 GoLoco Motif Activity (Green Fluorophore) (AID 879);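 note: 0% = labeled peptide with Gαi1 and full inhibition = labeled peptide alone without protein; negative values mean loss of peptide binding seen as reduced polarization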
Sequence of Guanine nucleotide-binding protein G(i) subunit alpha-1 (Homo sapiens) (P63096 whole entry, looked up): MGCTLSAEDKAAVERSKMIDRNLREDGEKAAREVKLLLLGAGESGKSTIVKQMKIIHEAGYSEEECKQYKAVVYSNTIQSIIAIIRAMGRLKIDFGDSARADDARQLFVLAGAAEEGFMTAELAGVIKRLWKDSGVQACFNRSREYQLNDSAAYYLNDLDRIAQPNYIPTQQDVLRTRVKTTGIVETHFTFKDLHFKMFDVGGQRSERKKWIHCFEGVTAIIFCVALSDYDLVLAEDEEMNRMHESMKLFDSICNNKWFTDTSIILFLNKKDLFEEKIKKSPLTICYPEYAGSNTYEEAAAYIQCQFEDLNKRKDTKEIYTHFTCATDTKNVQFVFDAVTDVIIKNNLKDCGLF
Procedure, shortened: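 Fluorescence polarization assay: 50 nM Gαi1 with 10 nM FITC-labeled RGS12 GoLoco peptide in 10 mM Tris pH 7.5, 150 mM NaCl, 0.1 mM GDP, 0.05% NP40, 10 min at room temperature with compound.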

[8] = biological target: Cytochrome P450 2C9 (Homo sapiens) (UniProt P11712); experiment: qHTS Assay for Inhibitors and Substrates of Cytochrome P450 2C9 (AID 883); note: potency is the fitted concentration of half-maximal effect; nearly all actives have a fitted effect of over 60% in size
Sequence of Cytochrome P450 2C9 (Homo sapiens) (P11712 whole entry, looked up): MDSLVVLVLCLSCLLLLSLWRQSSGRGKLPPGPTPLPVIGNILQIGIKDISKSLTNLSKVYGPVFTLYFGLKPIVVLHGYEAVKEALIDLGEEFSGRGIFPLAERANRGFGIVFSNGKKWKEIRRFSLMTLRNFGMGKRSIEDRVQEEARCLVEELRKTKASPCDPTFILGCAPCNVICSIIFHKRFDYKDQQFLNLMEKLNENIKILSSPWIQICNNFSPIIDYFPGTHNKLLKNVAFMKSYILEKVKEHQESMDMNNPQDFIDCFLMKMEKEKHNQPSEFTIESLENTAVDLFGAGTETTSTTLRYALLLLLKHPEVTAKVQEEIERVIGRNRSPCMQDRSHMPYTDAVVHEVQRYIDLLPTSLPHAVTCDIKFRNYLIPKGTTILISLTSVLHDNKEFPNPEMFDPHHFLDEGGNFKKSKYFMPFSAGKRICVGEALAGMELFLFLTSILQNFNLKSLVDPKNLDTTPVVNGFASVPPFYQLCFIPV
Procedure, shortened: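 Turnover of Luciferin-H (100uM, KM) by 10nM human CYP2C9 was measured over 60 min at 37C with NADPH regeneration; inhibitors and some substrates reduce luminescence. Data normalized to sulphaphenazole 57uM.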

[9] = biological target: Cytochrome P450 2C19 (Homo sapiens) (UniProt P33261); experiment: qHTS Assay for Inhibitors and Substrates of Cytochrome P450 2C19 (AID 899); note: potency is the fitted concentration of half-maximal effect; nearly all actives have a fitted effect of over 60% in size
Sequence of Cytochrome P450 2C19 (Homo sapiens) (P33261 whole entry, looked up): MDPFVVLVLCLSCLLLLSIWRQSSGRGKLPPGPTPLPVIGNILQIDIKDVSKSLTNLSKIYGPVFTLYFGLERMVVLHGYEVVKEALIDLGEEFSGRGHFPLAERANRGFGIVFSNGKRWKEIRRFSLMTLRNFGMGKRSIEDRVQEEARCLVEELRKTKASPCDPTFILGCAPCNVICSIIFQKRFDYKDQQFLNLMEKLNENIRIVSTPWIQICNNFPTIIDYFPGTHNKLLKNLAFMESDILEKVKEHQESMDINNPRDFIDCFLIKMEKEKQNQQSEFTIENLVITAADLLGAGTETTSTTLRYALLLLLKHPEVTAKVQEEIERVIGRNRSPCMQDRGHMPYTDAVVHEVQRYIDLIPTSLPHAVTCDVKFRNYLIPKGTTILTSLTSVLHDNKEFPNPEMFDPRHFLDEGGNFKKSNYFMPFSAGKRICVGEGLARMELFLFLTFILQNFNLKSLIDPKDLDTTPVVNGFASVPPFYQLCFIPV
Procedure, shortened: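 Reactions contain 5nM enzyme, 10uM Luciferin-H EGE (KM) and 50mM KPO4; compound preincubates 10 min at 37C, NADPH regeneration starts turnover for 60 min. Luminescence after detection reagent gives activity.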

[10] = qHTS Assay for Identification of Small Molecule Antagonists for Thrombopoietin (TPO) Signaling Pathway (AID 918); settings: TPO-dependent cell signaling reporter, antagonist mode; note: potency is the fitted concentration of half-maximal effect; nearly all actives have a fitted effect of over 60% in size
Procedure, shortened: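 Murine Ba/F3 cells stably expressing human TPO receptor and a Glycoprotein IIb promoter–luciferase reporter were IL-3-starved overnight, treated with compounds plus TPO (26 pM final, its EC50) for 24 hrs at 37 C, then read by luminescence.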

[11] = biological target: Pyruvate kinase (Leishmania mexicana) (UniProt Q27686); experiment: qHTS Validation Assay for Inhibitors of Leishmania Mexicana Pyruvate Kinase (AID 945);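 note: 0% = DMSO only neutral control wells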
Sequence of Pyruvate kinase (Leishmania mexicana) (Q27686 2-499 E452W): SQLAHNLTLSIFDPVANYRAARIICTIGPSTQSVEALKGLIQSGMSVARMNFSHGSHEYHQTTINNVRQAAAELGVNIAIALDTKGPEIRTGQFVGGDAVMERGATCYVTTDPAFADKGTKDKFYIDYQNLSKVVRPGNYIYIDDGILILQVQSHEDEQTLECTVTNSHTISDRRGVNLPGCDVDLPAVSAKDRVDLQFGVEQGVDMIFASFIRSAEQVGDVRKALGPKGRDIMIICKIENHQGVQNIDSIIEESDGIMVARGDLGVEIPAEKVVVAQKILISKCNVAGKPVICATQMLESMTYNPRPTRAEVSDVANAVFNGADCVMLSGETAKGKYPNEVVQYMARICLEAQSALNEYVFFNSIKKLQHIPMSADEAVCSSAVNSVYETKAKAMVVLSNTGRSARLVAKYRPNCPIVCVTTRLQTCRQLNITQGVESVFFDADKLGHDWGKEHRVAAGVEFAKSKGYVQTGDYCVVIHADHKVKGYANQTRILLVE
Procedure, shortened: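 The enzyme is a highly purified E451W mutant of LmPYK used at 0.2 nM. It converts 0.5 mM PEP and 0.1 mM ADP over 1 h at room temperature; product ATP is quantified by luciferase luminescence relative to DMSO controls.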

[12] = biological target: Alpha-galactosidase (Coffea arabica) (UniProt Q42656); experiment: Counterscreen for Glucocerebrosidase Inhibitors: qHTS Assay for Coffee Bean alpha-Galactosidase at pH 4.5 (AID 957);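 note: plate controls were enzyme alone for no effect and no enzyme for full effect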
Sequence of Alpha-galactosidase (Coffea arabica) (Q42656 whole entry, looked up): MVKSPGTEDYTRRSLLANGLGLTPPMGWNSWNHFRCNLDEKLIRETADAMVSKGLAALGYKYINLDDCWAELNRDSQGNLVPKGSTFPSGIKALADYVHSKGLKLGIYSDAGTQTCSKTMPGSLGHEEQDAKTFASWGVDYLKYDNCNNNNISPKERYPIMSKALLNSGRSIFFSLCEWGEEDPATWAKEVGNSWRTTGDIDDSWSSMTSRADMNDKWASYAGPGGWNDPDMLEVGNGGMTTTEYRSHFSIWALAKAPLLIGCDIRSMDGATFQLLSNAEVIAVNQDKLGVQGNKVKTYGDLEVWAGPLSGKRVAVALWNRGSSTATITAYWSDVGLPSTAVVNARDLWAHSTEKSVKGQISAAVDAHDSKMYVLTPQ
Procedure, shortened: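 Green coffee bean enzyme (2 nM final) was incubated with compounds (0.7 nM to 77 uM) and 4-methylumbelliferyl alpha-D-galactopyranoside (80 uM final) in 50 mM citric acid, 0.005% Tween-20, pH 4.5, 20 min at room temperature; AC50 from Hill fits.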

[13] = biological target: Alpha-galactosidase A (Homo sapiens) (UniProt P06280); experiment: Counterscreen for Glucocerebrosidase Inhibitors: qHTS Assay for Human alpha-Galactosidase at pH 4.5 (AID 992); note: 0% is about no effect
Procedure, shortened: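 Quantitative HTS: compounds tested from 0.7 nM up to 77 uM against 2 nM enzyme with 80 uM 4-MU alpha-D-galactopyranoside. The 20 min room-temperature reaction is stopped with 1M NaOH/1M glycine, pH 10.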

[14] = biological target: Alpha-galactosidase (Coffea arabica) (UniProt Q42656); experiment: Counterscreen for Glucocerebrosidase Inhibitors: qHTS Assay for Coffee Bean alpha-Galactosidase at pH 5.9 (AID 998);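 note: plate controls were uninhibited enzyme for no effect and no-enzyme basal signal for full effect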
Procedure, shortened: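 Compounds were titrated from 0.7 nM to 77 uM against green coffee bean alpha-galactosidase (2 nM) using 80 uM fluorogenic 4-methylumbelliferyl substrate. After 20 min at room temperature, reactions were stopped at pH 10 and read by fluorescence.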

[15] = biological target: Ubiquitin carboxyl-terminal hydrolase 1 (Homo sapiens) (UniProt O94782); experiment: Inhibitors of USP1/UAF1: Pilot qHTS (AID 504865); note: nearly all actives have a fitted effect of over 35% in size; note: potency is the fitted concentration of half-maximal effect;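 for activity change, negative = inhibition: rhodamine fluorescence freed from ubiquitin-rhodamine substrate followed over time; top concentration of the series differs between compounds; % is set by controls: 0 for no effect and ±100 for the full control effect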
Sequence of Ubiquitin carboxyl-terminal hydrolase 1 (Homo sapiens) (O94782 whole entry, looked up): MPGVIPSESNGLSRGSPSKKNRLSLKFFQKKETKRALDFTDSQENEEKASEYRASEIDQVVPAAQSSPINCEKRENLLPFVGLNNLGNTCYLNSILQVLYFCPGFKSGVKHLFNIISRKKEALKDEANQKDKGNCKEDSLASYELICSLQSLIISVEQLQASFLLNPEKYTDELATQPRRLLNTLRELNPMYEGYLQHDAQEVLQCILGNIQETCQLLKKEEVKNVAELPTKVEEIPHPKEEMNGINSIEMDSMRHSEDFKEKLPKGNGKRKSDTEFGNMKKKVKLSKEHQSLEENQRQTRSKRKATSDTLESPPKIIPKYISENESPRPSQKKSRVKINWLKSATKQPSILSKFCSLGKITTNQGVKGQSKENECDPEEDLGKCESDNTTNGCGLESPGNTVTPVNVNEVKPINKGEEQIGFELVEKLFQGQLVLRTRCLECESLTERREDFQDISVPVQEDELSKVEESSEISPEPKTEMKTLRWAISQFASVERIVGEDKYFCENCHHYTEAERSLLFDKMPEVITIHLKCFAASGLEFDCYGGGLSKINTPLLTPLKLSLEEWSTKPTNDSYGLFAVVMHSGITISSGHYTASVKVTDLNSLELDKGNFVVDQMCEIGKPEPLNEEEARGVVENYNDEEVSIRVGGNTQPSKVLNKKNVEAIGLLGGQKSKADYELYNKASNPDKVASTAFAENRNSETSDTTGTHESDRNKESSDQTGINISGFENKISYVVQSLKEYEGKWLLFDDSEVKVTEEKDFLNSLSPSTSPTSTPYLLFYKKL
Procedure, shortened: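 In 50mM HEPES pH 7.8 containing 0.5mM EDTA, 1mM TCEP, 0.1 mg/ml BSA and 0.01% Tween-20, 1nM USP1/UAF1 is exposed to compound for 15 min, then Ub-Rho (150nM final) is added and fluorescence is read over time.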

[16] = biological target: DNA dC->dU-editing enzyme APOBEC-3G (Homo sapiens) (UniProt Q9HC16); experiment: qHTS for inhibitors of Vif-A3G interactions: Validation (AID 588379); note: 0% is about no effect
Sequence of DNA dC->dU-editing enzyme APOBEC-3G (Homo sapiens) (Q9HC16 whole entry, looked up): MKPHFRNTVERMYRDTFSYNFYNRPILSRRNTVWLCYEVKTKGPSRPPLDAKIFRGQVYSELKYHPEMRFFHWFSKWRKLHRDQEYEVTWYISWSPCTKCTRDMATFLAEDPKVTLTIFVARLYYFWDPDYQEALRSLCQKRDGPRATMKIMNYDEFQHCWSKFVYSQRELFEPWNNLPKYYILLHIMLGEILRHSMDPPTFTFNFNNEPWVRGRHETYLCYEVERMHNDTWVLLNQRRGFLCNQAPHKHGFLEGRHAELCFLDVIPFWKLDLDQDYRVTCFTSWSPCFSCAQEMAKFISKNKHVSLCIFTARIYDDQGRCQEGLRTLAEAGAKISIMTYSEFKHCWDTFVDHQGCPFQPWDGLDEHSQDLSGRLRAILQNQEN
Procedure, shortened: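 HeLa cells stably expressing Vif and A3G-eYFP, 700 cells/well, incubated overnight at 37 deg C, then exposed to compound overnight at 37 deg C. Inhibition of Vif-mediated degradation read as increased yellow fluorescence (Ex 488/Em 500-530) by laser-scanning cytometry.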

[17] = Confirmatory qHTS for small molecule stabilizers of the endoplasmic reticulum resident proteome: Secreted ER Calcium Modulated Protein (SERCaMP) assay (AID 1508628); note: nearly all actives have a fitted effect of over 40% in size; note: potency is the fitted concentration of half-maximal effect
Procedure, shortened: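 We seeded SH-SY5Y-GLuc-SERCaMP cells, added compounds (three concentrations in the primary run, eleven up to 76.6 uM in confirmation), incubated 16 h, depleted ER calcium with thapsigargin, and read luciferase 4 h later.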

[18] = Cell Viability qHTS for small molecule stabilizers of the endoplasmic reticulum resident proteome (AID 1508629); settings: cell viability counter-screen, 100 nM thapsigargin for final 4 h;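 note: human SH-SY5Y neuroblastoma cells carrying the GLuc-SERCaMP reporter; compound exposure about 46 h in total before the viability read; % is set by controls: 0 for no effect and ±100 for the full control effect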
[19] = Primary qHTS for small molecule stabilizers of the endoplasmic reticulum resident proteome: Secreted ER Calcium Modulated Protein (SERCaMP) assay (AID 1508630); note: % is set by controls: 0 for no effect and ±100 for the full control effect
Procedure, shortened: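 GLuc-SERCaMP-expressing SH-SY5Y cells, pretreated 16 h with compound, are challenged with thapsigargin to empty ER calcium stores; after 4 h, coelenterazine is added directly to the medium and luminescence is imaged.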

[20] = qHTS Assay for Lipid Storage Modulators (AID 1519; calls by dose curve); settings: Drosophila S3 cells, BODIPY lipid droplet/cell ratio, laser cytometry, cells loaded with oleic acid
Procedure, shortened: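 Cells seeded at 5,000 per well were treated with compounds over a concentration series and loaded with oleic acid (400 uM, as added). Lipid droplet fluorescence (488 nm excitation, 500-530 nm channel) was read by laser-scanning cytometry and normalized to 20 uM Triacsin C.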

NC(=O)[C@H](Cc1ccccc1)NC(=O)[C@H](Cc1c[nH]c2ccccc12)NC(=O)[C@@H]1CCCN1C(=O)[C@@H](N)Cc1ccc(O)cc1
inactive: activity change, negative = inhibition [1] 11.2% [at 6.83 µM]

CC(C)[C@@]1(NC(=O)[C@@H]2C[C@H]3c4cccc5[nH]cc(c45)C[C@@H]3N(C)C2)O[C@@]2(O)[C@H]3CCCN3C(=O)[C@H](Cc3ccccc3)N2C1=O
35.5 µM (active) and inactive: Potency [17]
active: Potency [8] 2.51 µM and 6.31 µM | Potency [9] 3.98 µM and 5.01 µM | Potency [10] 10 µM
inactive: Potency [2] | Potency [3] > 46 µM | Potency [4] > 46 µM | outcome [5] | Potency [6] | outcome [7] | outcome [11] | outcome [12] | outcome [13] | outcome [14] | Potency [15] | Potency [16] | Potency [1] | max response [18] -30.4%

CC(C)(O)C1O[C@H]2CC[C@@]3(C)[C@@](O)(CC[C@H]4Cc5c([nH]c6ccccc56)[C@@]43C)C2=CC1=O (stereo not given in full)
inactive: Potency [1] | Potency [19]
active: Potency [17] 39.8 µM

CCCCCOc1c(OC)ccc2cc(C(=O)NCc3ccc4c(c3)OCO4)c(=O)[nH]c12
inactive: Potency [1]

Cl.Cl.Cl.Cl.Cl.Cl.N.N.N.N.NNNNN.NNNNN.O.O.[Ru].[Ru].[Ru]
inactive: Potency [4] > 46 µM | outcome [5] | Potency [6] | activity change, negative = inhibition ([20]; at 57.5 µM (top of the series)) -5.89% | Potency [16] | Potency [1] | max response [18] 7.14%
-31.1%: max response ([20]; measured here: lipid channel max response)
active: Potency [15] 50.1 µM | Potency [17] 15.8 µM
-27.5%: max response ([20]; measured here: cell count channel max response)

CN1CC[C@@]2(c3cccc(O)c3)Cc3nc4ccccc4cc3C[C@H]2C1
inactive: Potency [3] > 46 µM | Potency [4] > 46 µM | outcome [5] | Potency [16] | Potency [1] | max response [18] -3.73%
